A selection: hits, their analogues and other compounds. The true share with any hit is near 7.4%.
FXIIa mix inh: blocks human factor XIIa in pooled compound mixtures | P00748 | purified FXIIa, fluorogenic substrate | inhibition, % at 5 µM | 0.2% of 62,000 active;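 further: 0% = enzyme without compound and 100% = no enzyme blank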
DAT uptake mod: modulates human dopamine transporter uptake under cocaine | LLC-PK1 hDAT cells, [14C]-dopamine uptake with cocaine IC80; actives deviate in either direction | B-score at 10 µM | 1.3% of 110,000 active | Q01959 | AID 449768;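 active means Z score or B-score, a plate-position-corrected score, falls beyond the plate's 99.7% confidence bounds, in either direction; inactive means both scores lie inside the 99.7% bounds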;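 further: scored against the spread of the other compound wells on the same plate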
M1 ag: agonists of M1 muscarinic receptor; CHO-M1 cells, Fluo-4 calcium fluorescence, agonist mode; stronger effect = higher value; B-score at 10 µM; 3% of 64,000 active; AID 626;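 active means fluorescence rise, raw or as B-score row- and column-corrected plate score, outside the 99.7% band of its plate's samples, either direction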
FXIa inh mix: inhibitors of human coagulation factor XIa, pooled mixtures | purified FXIa, fluorogenic substrate | inhibition, % at 5 µM | 0.19% of 62,000 active;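 further: each value is inhibition by a whole ten-compound pool holding the compound; 0% = enzyme with no mixture and 100% = wells lacking enzyme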
M1 antagonist: blocks the rat M1 muscarinic receptor response to acetylcholine; CHO-M1 cells, Fluo-4 calcium, ACh EC80 antagonist mode; stronger effect = lower value; B-score at 10 µM; 3.4% of 64,000 active;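 active means calcium fluorescence response, raw or row-and-column corrected B-score, differing from the plate sample mean either way at a set confidence level, mostly lower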
Target sequence (P08482 whole entry, looked up): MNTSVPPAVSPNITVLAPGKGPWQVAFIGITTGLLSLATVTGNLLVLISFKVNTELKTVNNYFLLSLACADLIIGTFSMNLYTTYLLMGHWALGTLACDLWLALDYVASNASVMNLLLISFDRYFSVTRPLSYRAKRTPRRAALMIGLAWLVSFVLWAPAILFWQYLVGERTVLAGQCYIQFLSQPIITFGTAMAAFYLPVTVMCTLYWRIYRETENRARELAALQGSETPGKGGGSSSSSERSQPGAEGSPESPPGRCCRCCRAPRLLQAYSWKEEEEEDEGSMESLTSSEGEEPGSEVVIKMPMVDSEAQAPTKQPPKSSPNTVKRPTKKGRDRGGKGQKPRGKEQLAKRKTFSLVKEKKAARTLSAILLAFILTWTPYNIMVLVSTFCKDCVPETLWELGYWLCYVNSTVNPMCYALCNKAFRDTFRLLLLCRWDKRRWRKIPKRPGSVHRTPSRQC
D1 allo mod: allosteric modulators of human D1 dopamine receptor | P21728 | HEK293 D1, CRE-luciferase, dopamine EC30 potentiation; actives deviate in either direction | B-score at 10 µM | 5.9% of 58,000 active | AID 641;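 active means luminescence count or its row- and column-corrected plate score outside the 99.7% band of the plate's sample wells, on either side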
Starred values were filed as active, the others as inactive. Unless noted, no stated cut-off is given here; in the data, active means inhibition above about 20% (passing the limit was not always enough); inactive means the rest.

COc1ccccc1C(=O)Nc1ccc(S(=O)(=O)Nc2cc(C)on2)cc1 was read as FXIIa mix inh -19.6, DAT uptake mod 1.45, M1 ag 0.51, FXIa inh mix 11.5, M1 antagonist 0.93 and D1 allo mod 1.01.
O=c1oc2c3c4c(cc2cc1-c1nc2ccccc2[nH]1)CCCN4CCC3 was read as FXIIa mix inh 32.9, M1 ag 338*, FXIa inh mix -1.9, M1 antagonist -15.3* and D1 allo mod -2.74*.
Screening CN(C)CCNc1ncnc2c1cnn2-c1ccc(Cl)cc1 returned FXIIa mix inh -14.3, DAT uptake mod -0.51, M1 ag 0.24, FXIa inh mix 2.6, M1 antagonist -1.01 and D1 allo mod -4.72*.
NC(=O)c1c(NC(=O)CSc2nnc(-c3ccccc3)n2CC2CCCO2)sc2c1CCC2 (stereo not given) was read as FXIIa mix inh 12.0, DAT uptake mod 2.67* and FXIa inh mix -3.7.
Screening CN=c1scc(C)n1/N=C/c1ccc2c(c1)OCO2 returned FXIIa mix inh -18.2, DAT uptake mod -0.769, M1 ag 0.796, FXIa inh mix 1.9, M1 antagonist -0.114 and D1 allo mod -3.19*.
COc1cc(-c2nc3ccccn3c2NCC2CCCO2)ccc1O (stereo not given) was read as FXIIa mix inh 19.4, DAT uptake mod 0.487, M1 ag 3.29*, FXIa inh mix 2.4, M1 antagonist -1.15 and D1 allo mod -2.21.
CCOC(=O)c1ccc(NC(=O)NC2CC3CCC(C2)N3Cc2nnnn2Cc2ccco2)cc1 (stereo not given) was read as DAT uptake mod -0.288.
For Cc1ccc(CS(=O)(=O)CCC(=O)NCCCN2CCCC2)cc1 the results were FXIIa mix inh 0.2, DAT uptake mod 0.0737, M1 ag -0.107, FXIa inh mix 7.0, M1 antagonist -0.183 and D1 allo mod -0.187.
`CC1CN(C(=O)CCn2c(=O)oc3ccccc32)CC(C)O1` (stereo not given) gave FXIIa mix inh 0.4, DAT uptake mod -0.552, M1 ag -0.498, FXIa inh mix 9.2, M1 antagonist 0.0445 and D1 allo mod -1.56.
CCOC(=O)CSc1nnc(C)c(C)n1 was read as DAT uptake mod -1.24.
Screening CC(NC(=O)c1cc2c(=O)n(C)c3ccccc3c2n1C)c1ccc2c(c1)OCCO2 (stereo not given) returned FXIIa mix inh 9.9, DAT uptake mod 0.312, M1 ag 4.41*, FXIa inh mix 3.0, M1 antagonist -0.591 and D1 allo mod -4.62*.
`CCC(C)NC(=S)NNC(=O)c1ccc(C(C)(C)C)cc1` (stereo not given) gave DAT uptake mod 0.229.
For COc1cc(-c2ccccc2)nc(N)n1 the results were FXIIa mix inh 2.3, DAT uptake mod -0.371, M1 ag 0.062, FXIa inh mix 3.9, M1 antagonist -0.167 and D1 allo mod 2.2.
`C/C(=N\NC(=O)c1ccccc1O)C1C(=O)c2ccccc2C1=O` gave DAT uptake mod -3.74*.
`CC1CC=C2C(C#N)=C(N)C(C#N)(C#N)C(c3cccs3)C2C1` (stereo not given) gave FXIIa mix inh 5.1, M1 ag 11.6*, FXIa inh mix 6.8, M1 antagonist 1.09 and D1 allo mod -3.02.
`CN(C)Cc1cc(CCNC(=O)c2ccc(Cl)cc2)ccc1O` gave FXIIa mix inh 6.7, DAT uptake mod -0.608, FXIa inh mix 1.4 and D1 allo mod -2.91*.
Cc1ccc(S(=O)(=O)Cn2nnnc2CN(Cc2ccco2)Cc2cccs2)cc1 was read as FXIIa mix inh -15.9, DAT uptake mod 0.576, M1 ag 0.298, FXIa inh mix -0.9, M1 antagonist -0.755 and D1 allo mod -0.898.
`O=C(CCNc1cccc(Cl)c1)c1ccco1` gave FXIIa mix inh -2.3, DAT uptake mod -0.894, M1 ag -0.172, FXIa inh mix 3.2, M1 antagonist -0.848 and D1 allo mod -1.21.
O=C(Nc1cccc2ncccc12)c1ccc(-c2ccc(Br)cc2)o1 was read as DAT uptake mod 1.09.
Screening COCCCn1c(SCC(=O)N2CC(=O)Nc3ccccc32)nnc1-c1ccoc1C returned FXIIa mix inh -26.4, DAT uptake mod -2.42*, M1 ag 0.237, FXIa inh mix -0.2, M1 antagonist 0.304 and D1 allo mod 0.298.
COc1ccccc1C(=O)Nc1ccc(-c2nnc(SCC(=O)O)n2C)cc1 was read as FXIIa mix inh 0.0, DAT uptake mod 0.589, M1 ag -0.00221, FXIa inh mix 4.9, M1 antagonist 0.0578 and D1 allo mod -0.368.
Screening COc1ccc(OC)c(-n2c(SCC(=O)N3CCc4ccccc43)nc3c(c2=O)SCC3)c1 returned FXIIa mix inh 5.9, DAT uptake mod 3.16*, M1 ag -0.378, FXIa inh mix 4.9, M1 antagonist 0.186 and D1 allo mod 0.127.
CC(=O)Nc1nnc(SCC(=O)NCCOc2ccccc2)s1 was read as FXIIa mix inh 3.7, DAT uptake mod -8.01*, M1 ag 0.0188, FXIa inh mix 4.2, M1 antagonist 0.866 and D1 allo mod 0.239.
For O=C(O)CCn1c(-c2ccccc2)cc2c1CCCC2=O the results were FXIIa mix inh -18.3, DAT uptake mod -0.4, M1 ag 0.451, FXIa inh mix 3.1 and M1 antagonist 0.721*.
OC(CN1CCOCC1)CN(c1ccccc1)c1ccccc1 (stereo not given) was read as FXIIa mix inh -4.0, DAT uptake mod -1.06, M1 ag -0.602, FXIa inh mix 12.0, M1 antagonist -0.0705 and D1 allo mod -1.61.
Screening Cc1cc(C)n(S(=O)(=O)c2cc(C(=O)O)c(Cl)cc2Cl)n1 returned FXIIa mix inh 6.0, DAT uptake mod 0.0375, M1 ag -1.33, FXIa inh mix 4.2, M1 antagonist 2.27* and D1 allo mod 1.93.
For c1ccc(CN2CCN(C3=Nc4cccc5cccc3c45)CC2)cc1 the results were DAT uptake mod -0.102.
Screening CCCCCCc1cc2cc(-c3nnc(-c4ccccc4OC)o3)c(=O)oc2cc1O returned DAT uptake mod 0.397.
For CN(c1ccc(Cl)cc1)c1cc(=O)n(C)c2ccccc12 the results were FXIIa mix inh 1.1, DAT uptake mod 3.07*, M1 ag 0.288, FXIa inh mix 4.7, M1 antagonist 0.546 and D1 allo mod 0.18.
CN(C)/C=N/c1c(C#N)cnn1-c1ccccc1 was read as FXIIa mix inh -17.2, DAT uptake mod 0.034, M1 ag 0.237, FXIa inh mix 5.7, M1 antagonist 0.908 and D1 allo mod 0.323.
`CCN(CC)Cc1csc(C(N)=O)c1` gave FXIIa mix inh 14.8, DAT uptake mod -0.248, M1 ag -0.648, FXIa inh mix 2.9, M1 antagonist -0.534 and D1 allo mod -0.0434.
